Screening data: PubChem BioAssay, National Center for Advancing Translational Sciences (NCATS)
Sampled rows, rich in hits. Any-hit rate of the full collection: about 1.8%.
Mito fusion act = qHTS Assay for Small Molecule Inhibitors of Mitochondrial Division or Activators of Mitochondrial Fusion; S. cerevisiae fusion-defective mutant growth rescue, CellTiterGlo 48 h; Potency, µM (highest dose often 46.1 µM), for the others: at the highest dose growth rescue (activation), hits mostly activators; 0.23% of 320,000 active; AID 485298, 2010; also: potency is read from the fitted curve at half-maximal effect; % of control where 0% means no effect; nearly all actives have a fitted effect of over 45% in size
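Yeast fusion mutant, YPEG (non-fermentable carbon), compound, 48 h at 37C non-permissive; CellTiterGlo added, 10 min RT, luminescence read. Rescued growth = division inhibition.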
MBNL1-CUG inh = qHTS Assay for Inhibitors of MBNL1-poly(CUG) RNA binding | TR-FRET MBNL1-His/biotin-(CUG)12 binding, 665/545 ratio | Potency, µM (titrated, usually from 57.5 µM), for the others: at the highest dose activity change, negative = inhibition, usual class: inhibitors | 0.036% of 280,000 active | Muscleblind-like protein 1 (Homo sapiens), Q9NR56; active = well fitted inhibition curve with a large enough effect in the signal ratio, with a control signal flat, not every such curve was filed as active; inconclusive = small, poorly fitted or top-dose-only effect, or effect the other way, or a change in a side signal; inactive = no such curve, though single readings can be large or run the other way; the % refers to the signal ratio; also: potency is read from the fitted curve at half-maximal effect; % is scaled to controls: 0 for no effect and ±100 for the full control effect
Target sequence (Q9NR56 whole entry, looked up): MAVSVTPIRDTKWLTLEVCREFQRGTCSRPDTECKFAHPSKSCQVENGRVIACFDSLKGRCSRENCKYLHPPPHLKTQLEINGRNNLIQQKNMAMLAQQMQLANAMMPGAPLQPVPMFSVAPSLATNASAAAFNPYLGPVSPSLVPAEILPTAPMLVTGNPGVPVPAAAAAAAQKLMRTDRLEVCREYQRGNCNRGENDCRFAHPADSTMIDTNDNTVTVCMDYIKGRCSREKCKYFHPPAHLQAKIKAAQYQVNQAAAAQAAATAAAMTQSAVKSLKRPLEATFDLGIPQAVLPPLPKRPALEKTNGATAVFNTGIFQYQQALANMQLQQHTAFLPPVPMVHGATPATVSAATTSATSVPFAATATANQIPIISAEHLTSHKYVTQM
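Compound titration spanned 92 nM–58 uM against the MBNL1-His/biotin-(CUG)12 complex. After 60 min at room temperature with 5 nM streptavidin-XL665 and 0.055 ng/ul terbium anti-His, ratiometric 665/545 nm emission (Ex 340 nm) normalized to controls.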
Glioma ERSR ind = qHTS for Inducers of the Endoplasmic Reticulum Stress Response (ERSR) in Human Glioma: qHTS | U87-MG GRP78 promoter luciferase reporter, 16 h | Potency, µM, inactives show at the top dose activation, actives largely listed as activators | 0.02% of 420,000 active | AID 602332, 2012; also: potency is read from the fitted curve at half-maximal effect; series mostly up to about 76 µM; % of control where 0% means no effect; nearly all actives have a fitted effect of over 35% in size
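ERSR induction read as luciferase luminescence (Bright-Glo, 10 min at room temperature) in stably transfected human U87-MG glioma cells exposed to compounds for 16 h, using GRP78 as sensor.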
TCR act = Activators of T cell receptors: qHTS campaign | primary human leukocytes, anti-CD3, IL-2 HTRF, 48 h | Potency, µM (doses to about 9.22 µM), for the others: at the top dose activation of IL-2 secretion, usual class: activators | 330,000 tested, under 10 active | AID 504894, 2011; also: % of control where 0% means no effect
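1) Mix primary human leukocytes, a-CD3 beads and compound. 2) Incubate 48 hr. 3) Add HTRF IL-2 reagents (a-IL-2-K, a-IL-2-d2).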
ClpP mod = qHTS Assay for Activators of ClpP; Potency, µM (doses to about 57.5 µM), inactives show at the top dose activity change, negative = active; purified B. subtilis ClpP, FRET peptide cleavage, 20 min; AID 651965, 2013; 1.9% of 340,000 active; active = well fitted falling curve with a large enough effect; inconclusive = small, poorly fitted or top-dose-only effect; inactive = no such curve, though single readings can be large or run the other way; also: potency is read from the fitted curve at half-maximal effect; the source files actives as falling curves though it sought activators and does not explain the sign; nearly all actives have a fitted effect of over 65% in size
Target sequence (P80244 whole entry, looked up): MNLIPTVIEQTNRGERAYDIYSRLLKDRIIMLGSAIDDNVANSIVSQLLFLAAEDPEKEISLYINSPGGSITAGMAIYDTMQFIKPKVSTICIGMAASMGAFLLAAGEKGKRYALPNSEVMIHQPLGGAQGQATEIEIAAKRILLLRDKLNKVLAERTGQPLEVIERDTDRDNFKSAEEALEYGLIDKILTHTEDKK
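Buffer: 100 mM Tris/HCl pH8, 100 mM KCl, 0.05% low protease BSA, 2.5% glycerol, 0.01% Tween-20. ClpP 10 microg/mL final; 20 min RT; delta FRET normalized to ADEP and DMSO controls.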
A-T KAP1 phos = qHTS Assay for Identifying a Potential Treatment of Ataxia-Telangiectasia; F2112 A-T fibroblasts, KAP-1 phosphorylation AlphaLISA; neocarzinostatin DNA damage 30 min before lysis; Potency, µM (titrated, usually from 57.5 µM), for the others: top-dose activation, usual class: activators; 0.19% of 320,000 active; also: potency is read from the fitted curve at half-maximal effect; % of control where 0% means no effect; nearly all actives have a fitted effect of over 45% in size
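ATM-like activity read as KAP-1 phosphorylation via AlphaLISA donor/acceptor antibody pairs after lysis and 6 hr at 25C. Cells were ATM-null patient fibroblasts (F2112, hTERT), dosed 60 min, then exposed to the DSB inducer NCS for 30 min.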
Starred values were filed as active, the others as inactive; ? = inconclusive; / = not tested or not shown; [ ] = another dose, or the depositor's remark. Unless noted, calls follow the shape of the dose curve; as a rule, active = well fitted curve in the direction sought with a large enough effect; inconclusive = small, poorly fitted or top-dose-only effect, or another doubt; inactive = no such curve, though single readings can be large; an effect the other way counts as inactive or inconclusive.

SMILES	Mito fusion act	MBNL1-CUG inh	Glioma ERSR ind	TCR act	ClpP mod	A-T KAP1 phos
CO[C@H]1[C@H](NC(=O)c2ccsc2)c2ccccc2C12CCN(Cc1cc(Cl)ccc1O)CC2	/	/	0%	/	/	/
Cc1ccc(/C=C/c2nnc(-c3cccs3)o2)cc1	-6%	5%	-1%	-39%	8.9µM*	2%
CSc1ccc(S(=O)(=O)Nc2ccc(S(=O)(=O)Nc3ccc(C)cc3)cc2)cc1	18%	1%	-2%	4%	-1%	-6%
Cc1cc(=O)[nH]c2ccc(O)cc12	/	/	-1%	/	4%	/
O=C(Oc1cccc(Nc2ncnc3ccccc23)c1)c1ccccc1Cl	?	-6%	-7%	-5%	32µM*	-2%
CC(C)c1c(C(=O)N(C)Cc2cccc3ncccc23)cnn1-c1nccc(-c2ccco2)n1	/	/	-3%	/	/	/
O=S(=O)(/C=C/c1ccccc1)N1CCC(n2c(C3CCCO3)nc3cccnc32)CC1 (stereo unspecified)	/	/	0%	/	/	/
CC(C)[C@H](NC(=O)[C@H](CCCCN)NC(=O)[C@@H](NC(=O)[C@@H]1CCCN1C(=O)[C@H](CCCN=C(N)N)NC(=O)[C@H](CCCN=C(N)N)NC(=O)[C@H](CCCCN)NC(=O)[C@H](CCCCN)NC(=O)CNC(=O)[C@@H](NC(=O)[C@@H]1CCCN1C(=O)[C@@H](N)CCCCN)C(C)C)C(C)C)C(=O)N[C@@H](Cc1ccc(O)cc1)C(=O)N1CCC[C@H]1C(=O)O	/	/	-4%	/	/	/
COc1ccc(N(Cc2cc(=O)[nH]c3ccccc23)C(=O)CCl)cc1	-5%	0%	-14%	7%	/	13%
CCOc1ccc(CCNC(=O)CCc2nc(-c3ccc(OC)cc3)no2)cc1OCC	2%	0%	6%	-5%	25µM*	5%
O=C(CCn1c(=O)[nH]c2ccsc2c1=O)N1CCc2ccccc2C1	-2%	-7%	-2%	0%	-3%	-3%
CO/N=C(/C(=O)N[C@@H]1C(=O)N2C(C(=O)OC(C)OC(C)=O)=C(COC(N)=O)CS[C@H]12)c1ccco1 (stereo partly specified)	/	/	-3%	/	/	/
CCNC(=S)N(CCc1ccccc1C)Cc1cc2cc(OC)c(OC)cc2[nH]c1=O	-3%	2%	-1%	-2%[46.1 µM]	?	1%
N#Cc1c(N)n(C2CCCCC2)c2nc3ccccc3nc12	3%	2%	1%	4%	32µM*	8%
CC(C)c1ccc(NC(=O)CSc2nnc(-c3ccccn3)n2C)cc1	-2%	-9%	-2%	-2%	28µM*	-2%
COc1cc(OC)cc(-c2cc3cc4c(cc3cn2)OCO4)c1	/	/	0%	-2%	?	6%
COc1cccc(Nc2ncnc3ccccc23)c1	2%	-2%	1%	/	-17%	-4%
CC(Nc1ccccc1)c1cc(Cl)ccc1O (stereo unspecified)	0%	?	4%	2%[46.1 µM]	-7%	2%
CCCCc1cc(=O)oc2c(C)c(OCC(=O)N3CCCC3)ccc12	10%	3%	-2%	0%	13µM*	21%
COc1ccccc1OCC(=O)N1CCC2(CC1)CC(=O)c1ccccc1O2	4%	/	-2%	7%	22µM*	1%
CC(C)(C)n1ncc2c(=O)n(Cc3c(F)cc(Cl)cc3F)cnc21	/	/	-5%	/	/	/
COc1cc(-c2nc3ccccn3c2NCC2CCCO2)ccc1O (stereo unspecified)	0%	5%	1%	6%	25µM*	3%
CN1CCN(c2cc(-c3ccccc3)nc3cc(-c4ccc(F)cc4)nn23)CC1	1%	4%	-6%	1%	22µM*	2%
O=C(CSc1nccn1-c1ccccc1)c1ccc(Cl)cc1	1%	-2%	1%	4%	4%	9%
CN1CCN(C(=O)C2CCCCC2)CC1	/	/	-1%	/	/	/
SMILES	Mito fusion act	MBNL1-CUG inh	Glioma ERSR ind	TCR act	ClpP mod	A-T KAP1 phos
CCCc1ccc(Oc2cc(C)nc(N3CCOCC3)n2)cc1	-9%	-14%	0%	1%	-7%	25µM*
COc1ccc(CCn2c(S)nc3ccccc3c2=O)cc1	-14%	10%	-9%	5%	-2%	1.8µM*
Cc1cccc(C2NC(=O)c3c(sc4c3CCN(C)C4)N2)c1O (stereo unspecified)	/	/	0%	/	4%	/
O=C(C(Cc1ccccc1)N1C(=O)C2C3C=CC(C3)C2C1=O)N1CCCCC1 (stereo unspecified)	0%	-1%	-1%	-3%	20µM*	26%
COc1ccccc1NC(=O)c1ccc2c(c1)OCO2	-3%	6%	0%	-7%	/	-6%
CCN1CCc2c(C#N)c(N3CCOCC3)nc(NCCO)c2C1	-3%	-3%	-1%	-16%	8.9µM*	2%
OCCC1CN(CCCc2ccccc2)CCN1Cc1ccc(F)cc1 (stereo unspecified)	-1%	-7%	0%	-8%	32µM*	-9%
c1ccc(-c2n[nH]c(-c3ccccn3)n2)cc1	-1%	0%	-7%	-1%	-9%	0%
O=C(CSc1nc2nc(-c3cccs3)cc(C(F)(F)F)c2c(=O)[nH]1)NCc1ccco1	2%	?	-3%	-3%	8.9µM*	-4%
Nc1[nH]c(=S)[nH]c(=O)c1N=O	/	/	-3%	/	-1%	/
CCCCCCc1cc2cc(-c3nnc(-c4ccccc4O)o3)c(=O)oc2cc1O	2%	-4%	-4%	2%	0%	14%
O=C1CCCc2c1cc(C(=O)O)c(=O)n2-c1ccccc1	3%	5%	0%	-6%	/	2%
CC1=C(C(=O)OC2CCCCC2)C(c2ccc(C)o2)C2=C(CCCC2=O)N1 (stereo unspecified)	7%	13%	-2%	-5%	?	21%
COC(=O)C1=C(C)NC(C)=C(C(=O)OC)C1c1cn(-c2ccccc2)nc1-c1ccco1	-9%	-3%	-2%	2%	28µM*	2%
